In PubChem BioAssay (EPA / NIEHS) one finds outcome and AC50 data, which are given here for 13 compounds.

Activity calls are given as the source filed them. How the source made its calls: active means hit-call score of the fitted dose curve at least 0.9, where 1 is the maximum; inactive means score below 0.9.

Read-out in the experiment: Interleukin 2 (IL2), IL2 (gene 3558)
As to the kind of experiment: BSK_BT_xIL2: BioMAP Diversity Plus: BT Assay for Interleukin 2 (IL2) Biomarker Activity (AID 2284245). Particulars: primary human B cells with PBMC. Put shortly:
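Human B cells co-cultured with PBMC, exposed to test chemical for 24 h. Secreted IL-2 quantified by Luminex xMAP bead immunoassay; activity fitted in the positive direction relative to DMSO vehicle baseline.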
`CC1CCC(C(C)CS)CC1S` (stereo not drawn): the outcome was inactive. Usually AC50 stands for the concentration giving half of the maximal activity seen. As for `O=C(O)C[C@H](O)C[C@H](O)/C=C/c1c(C2CC2)nc2ccccc2c1-c1ccc(F)cc1`, the AC50 is 5 µM (active). As for `O=C(O)c1cn(-c2ccc(F)cc2)c2cc(N3CCNCC3)c(F)cc2c1=O`, the result was inactive. Still for that read-out and setting: the entry for `CC(C)Oc1ccccc1O` is “inactive”; for `CC1COc2ccccc2N1C(=O)C(Cl)Cl` (stereo not drawn) it is “inactive”.

Consider `Nc1cc([N+](=O)[O-])ccc1Cl`, for which the result was inactive. The same measure, in the same setting: for `CCCCCCCCCC=O` the value was “inactive”.

`O=C(O)c1cn(C2CC2)c2cc(N3CCNCC3)c(F)cc2c1=O`: the outcome was inactive.

Turning to `CCCCC(CC)COC(=O)/C=C\C(=O)OCC(CC)CCCC` (stereo not drawn), the concentration at half-maximal activity (AC50) was 20 µM (active).

With `CCCCCCCCC=O`, the result was inactive.

On to `CN(CCOc1ccc(CC2SC(=O)NC2=O)cc1)c1ccccn1` (stereo not drawn), for which the outcome was inactive. Turning to `CC(C)c1ccc(C(C)C)cc1`, the result was inactive. As for `CC(=O)/C=C/C1=C(C)CCCC1(C)C`, the result was inactive.
